These results are taken from PubChem BioAssay.

Assay [1] can be described thus: resazurin metabolic signal in HepG2 cells – cell-based, resazurin fluorescence, 24 h, PK04 Diversity Set, profiling panel (AID 1172). To be noted: HepG2 viability, higher = more signal. A general note: Alamar Blue is a resazurin reagent that responds to reducing activity.
A short description of assay [2]: budding yeast growth changes without added modifier – OD600, strain BY4716, 24 h, basal condition, primary screen (AID 1173). To be noted: S. cerevisiae BY4716 growth, OD600, 24 h; higher = more signal, called active from +8 up or from −8 down.
A short description of assay [3]: viability profiling in MM1S myeloma cells – cell-based, resazurin fluorescence, basal, 24 h, PK04 Diversity Set, profiling panel (AID 1174).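 Further: MM1S multiple myeloma cell line.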 To be noted: higher = more signal, called active from +8 up or from −8 down.
In assay [4] the target is Dihydroorotate dehydrogenase (quinone), mitochondrial (Plasmodium falciparum (isolate 3D7)) (UniProt Q08210). Put plainly: inhibition of P. falciparum DHODH – biochemical, C-terminal His tag, absorbance 600 nm, primary screen (AID 1175).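 Further: recombinant parasite enzyme with a five histidine tag at its C terminus.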 To be noted: PfDHODH enzyme, DCIP absorbance 600 nm; higher = more signal, called active from +8 up or from −8 down.
A short description of assay [5]: inhibition of PAO1 biofilm formation – strain PAO1, LB-PBS medium, absorbance 600 nm, primary screen (AID 1176). To be noted: P. aeruginosa PAO1 growth/biofilm, A600, 12 h; higher = more signal.
Assay [6] is described as follows: growth modulation of vineyard yeast isolate – strain RM11-1a, OD600, basal, 24 h, primary screen (AID 1177).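 Further: cultures grown under basal conditions with no added stressor.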 To be noted: S. cerevisiae RM11-1a growth, OD600, 24 h; higher = more signal, called active from +8 up or from −8 down.
Assay [7] can be described thus: growth of efflux-deficient E. coli DRC39 – strain DRC39, OD650, 24 h, E. coli filamentation inducers, primary screen (AID 1178).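 Further: growth measured as culture turbidity by optical density at 650 nm.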 To be noted: E. coli DRC39 acrAB, higher = more signal, called active from +8 up or from −8 down.
Assay [8] is described as follows: growth of efflux-deficient E. coli DRC39 – strain DRC39, OD650, 48 h, E. coli filamentation inducers, primary screen (AID 1179).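 Further: screen aims at cell division blockers that make cells filament.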 To be noted: E. coli DRC39 delta-acrAB growth, higher = more signal, called active from +8 up or from −8 down.
Assay [9] is described as follows: viability profiling in RPMI8226 myeloma cells – cell-based, resazurin fluorescence, basal, 24 h, PK04 Diversity Set, profiling panel (AID 1180).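 Further: RPMI8826 multiple myeloma cell line at 5000 cells per well.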 To be noted: higher = more signal.
For assay [10], the target named is E3 ubiquitin-protein ligase XIAP (Homo sapiens) (UniProt P98170). Put plainly: small molecules binding XIAP protein – biophysical, small-molecule microarray, fluorescence 635 nm, primary screen (AID 1181).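 Further: score merges 667 nm emission and signal to noise over triplicate slides.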 To be noted: higher = more signal.
Assay [11] concerns XIP peptide (Xip251-270) binding. Put plainly: XIP fragment 251-270 binding compounds – biochemical, small-molecule microarray, fluorescence 635/667 nm, 0.1 µg/mL protein, primary screen (AID 1182). To be noted: fluorescent protein binding, 635 nm, higher = more signal, called active from +8 up or from −8 down.
The subject of assay [12] is XIP peptide (Xip251-270). The assay can be described thus: compounds binding XIP fragment 251-270 – biochemical, small-molecule microarray, fluorescence 635/667 nm, 0.5 µg/mL protein, primary screen (AID 1183). To be noted: fluorescence 635 nm, higher = more signal.
A short description of assay [13]: blood-stage malaria parasite viability loss – strain 3D7, DAPI fluorescence, 100 nL, primary screen (AID 1184).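 Further: parasites grown inside human red blood cells in medium with human serum.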 To be noted: P. falciparum 3D7 growth, 3 d, higher = more signal.
Assay [14] deals with Homeobox protein Hox-A13 (Mus musculus) (UniProt Q62424). The assay can be described thus: disruptors of Hoxa13 oligonucleotide interaction – biochemical, fluorescence polarization, labeled oligonucleotide, primary screen (AID 1185). To be noted: Hoxa13:DNA binding, 15 min, higher = more signal, called active from +8 up or from −8 down. A general note: In fluorescence polarisation assays a small probe gives low polarisation when free and higher when bound to something large.

Assay [15] can be described thus: blockers of DNA damage checkpoint Chk1 activation – imaging, HeLa, hydroxyurea, phospho-Chk1 antibody, percent positive cells, primary screen (AID 1186). To be noted: hydroxyurea-induced phospho-Chk1 immunofluorescence imaging, higher = more signal.
The nature of assay [16]: blockers of DNA damage checkpoint Chk1 activation – imaging, HeLa, hydroxyurea, phospho-Chk1 nuclear intensity, primary screen (AID 1187). To be noted: hydroxyurea-induced phospho-Chk1 immunofluorescence imaging, higher = more signal.

Where “and” joins values, the source holds several entries; their conditions need not be identical. Equal values may be shown once. Some compounds were tested as several samples or in several runs, with calls that do not always agree. Calls of active or inactive are those of the source. Unless noted, how the calls were made is not given here.

Chain of Homeobox protein Hox-A13 (Mus musculus) (Q62424 whole entry, looked up): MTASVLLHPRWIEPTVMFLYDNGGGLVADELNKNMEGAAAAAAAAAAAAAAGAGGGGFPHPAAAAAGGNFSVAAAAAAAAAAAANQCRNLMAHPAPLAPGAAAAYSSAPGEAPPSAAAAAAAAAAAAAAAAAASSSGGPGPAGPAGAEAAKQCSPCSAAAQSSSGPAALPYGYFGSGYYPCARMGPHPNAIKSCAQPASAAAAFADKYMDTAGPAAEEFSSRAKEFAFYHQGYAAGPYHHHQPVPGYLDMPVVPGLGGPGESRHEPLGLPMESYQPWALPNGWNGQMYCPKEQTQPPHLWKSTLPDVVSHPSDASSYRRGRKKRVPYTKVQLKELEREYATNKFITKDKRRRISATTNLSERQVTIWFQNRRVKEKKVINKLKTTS
Chain of E3 ubiquitin-protein ligase XIAP (Homo sapiens) (P98170 whole entry, looked up, the tested form may be a part): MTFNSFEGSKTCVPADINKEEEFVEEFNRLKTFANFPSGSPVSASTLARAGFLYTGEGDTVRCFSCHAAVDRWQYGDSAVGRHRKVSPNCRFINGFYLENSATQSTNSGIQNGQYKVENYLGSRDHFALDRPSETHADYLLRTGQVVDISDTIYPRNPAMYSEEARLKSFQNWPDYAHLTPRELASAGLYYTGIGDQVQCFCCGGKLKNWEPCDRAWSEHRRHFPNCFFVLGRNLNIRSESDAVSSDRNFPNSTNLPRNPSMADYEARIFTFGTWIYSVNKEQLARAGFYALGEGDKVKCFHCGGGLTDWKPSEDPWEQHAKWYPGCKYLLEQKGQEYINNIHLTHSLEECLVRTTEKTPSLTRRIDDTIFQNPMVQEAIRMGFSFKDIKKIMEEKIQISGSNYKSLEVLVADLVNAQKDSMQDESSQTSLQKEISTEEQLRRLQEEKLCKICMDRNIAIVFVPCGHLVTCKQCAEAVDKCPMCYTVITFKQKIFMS
Chain of Dihydroorotate dehydrogenase (quinone), mitochondrial (Plasmodium falciparum (isolate 3D7)) (Q08210 whole entry, looked up): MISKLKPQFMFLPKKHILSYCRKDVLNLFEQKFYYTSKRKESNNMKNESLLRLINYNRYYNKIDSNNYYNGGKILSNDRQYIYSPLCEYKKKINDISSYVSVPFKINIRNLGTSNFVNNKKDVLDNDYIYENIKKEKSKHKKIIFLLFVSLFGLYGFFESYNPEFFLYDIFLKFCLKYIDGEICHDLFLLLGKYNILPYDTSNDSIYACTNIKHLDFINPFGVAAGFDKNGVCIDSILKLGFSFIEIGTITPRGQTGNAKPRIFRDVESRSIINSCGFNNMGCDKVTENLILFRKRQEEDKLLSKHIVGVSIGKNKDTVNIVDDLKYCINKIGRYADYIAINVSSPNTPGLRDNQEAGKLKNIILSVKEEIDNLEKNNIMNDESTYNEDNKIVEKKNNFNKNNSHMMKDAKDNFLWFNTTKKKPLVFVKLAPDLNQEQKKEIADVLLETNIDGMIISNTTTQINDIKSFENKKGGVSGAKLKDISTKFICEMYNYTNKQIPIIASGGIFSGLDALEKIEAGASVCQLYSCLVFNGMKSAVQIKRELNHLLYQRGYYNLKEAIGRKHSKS

Turning to `CN1C(=O)C2CC=C([C@H]3Oc4ccccc4S(=O)(=O)N4CCC[C@@H]34)CC2C1=O` (stereo partly specified), the z-score in assay [1] was -0.448 and 0.0011; in assay [2], 0.325 (inactive) and 0.478 (inactive); in assay [3], -0.391 (inactive) and -0.44 (inactive); in assay [5] it was -0.0582 (inactive) and 0.0481 (inactive); in assay [6], 0.961 (inactive) and 1.32 (inactive); in assay [7] it was 0.563 (inactive) and 0.831 (inactive). In addition, the z-score in assay [8] is 0.111 (inactive) and 0.0952 (inactive); in assay [9], -0.801 and -0.0821; in assay [13], -0.292 and -0.542; in assay [14], -2 (inactive) and -1.92 (inactive); in assay [15] it was 0.0695 (inactive) and 0.549 (inactive); in [16], -0.12 (inactive) and 0.575 (inactive). The composite z-score in assay [4] was 0.341 (inactive) and -0.0294 (inactive); in assay [10], -0.245 and -0.244; in assay [11] it was -0.0989 (inactive) and 0.181 (inactive); in assay [12], -0.128 and -1.09.
For `C=CCN(CCCC)C(=O)C(c1cccs1)N(CCOCCO)C(=O)/C=C\C(=O)O` (stereo unspecified), the z-score in [1] is -0.313 and -1.09; in [2], -0.8 (inactive) and 0.678 (inactive); in [3] it was -0.0247 (inactive) and -0.0815 (inactive); in assay [5] it was 0.0126 (inactive) and 0.177 (inactive); in assay [6], -1.34 (inactive) and -1.13 (inactive); in assay [7] it was 0.423 (inactive) and 0.0136 (inactive). Moreover, the z-score in [8] was 0.629 (inactive) and 0.633 (inactive); in assay [9] it was 0.0517 and 0.181; in assay [13], 0.329 and -0.0611; in assay [14], 0.578 (inactive) and 0.724 (inactive); in [15], -0.36 (inactive) and 0.442 (inactive); in assay [16], 0.132 (inactive) and 1.47 (inactive). For the same compound, the composite z-score is -1.49 (inactive) and -0.811 (inactive) in assay [4]; -0.352 and -0.234 in [10]; 0.455 (inactive) and 0.476 (inactive) in [11]; -0.836 and -0.765 in assay [12].
Regarding `C=CCN(CCCCC)C(=O)C1N(CCOCCO)C(=O)C2C(C(=O)O)C3C=CC21O3` (stereo unspecified), the z-score in assay [1] was -0.541 and -0.785; in assay [2], 0.709 (inactive) and 1.12 (inactive); in assay [3], -0.885 (inactive) and -1.41 (inactive); in assay [5] it was -0.553 (inactive) and -0.469 (inactive); in assay [6], 0.892 (inactive) and 0.451 (inactive); in [7] it was -0.649 (inactive) and -0.537 (inactive). The z-score in [8] is -0.496 (inactive) and -0.506 (inactive); in [9], -0.724 and -0.899; in assay [13], 0.234 and 0.841; in assay [14] it was -1.09 (inactive) and -0.752 (inactive); in assay [15], 0.0583 (inactive) and 0.485 (inactive); in assay [16] it was 0.233 (inactive) and -0.0615 (inactive). Also, the composite z-score is 1.39 (inactive) and -0.109 (inactive) in assay [4]; -0.113 and -0.124 in assay [10]; 0.901 (inactive) and -0.15 (inactive) in assay [11]; 0.571 and -1.58 in assay [12].
Turning to `C=CCN1C(=O)[C@]2(O[C@H](CCn3cc(CCO)nn3)[C@@H]([Si](C)(C)c3ccc(OC)cc3)[C@@H]2C)c2cc(N3C(=O)c4cccc5cccc3c45)ccc21`, the z-score in assay [1] was -6.38 and -6.41; in assay [2] it was 1.99 (inactive) and 1.56 (inactive); in assay [3], -9.01 (active) and -9.12 (active); in assay [5], 0.355 (inactive) and 1.15 (inactive); in assay [6], 4.03 (inactive) and 3.23 (inactive); in assay [7], 1.91 (inactive) and 1.72 (inactive). Further, the z-score is 0.906 (inactive) and 0.389 (inactive) in assay [8]; -6.26 and -6.25 in [9]; -2.67 and -2.76 in assay [13]; -5.18 (inactive) and -5.57 (inactive) in assay [14]; -1.98 (inactive) and -1.13 (inactive) in [15]; -1.8 (inactive) and -1.3 (inactive) in [16]. For the same compound, the composite z-score in assay [4] was 1.19 (inactive) and 1.35 (inactive); in assay [10], -0.178 and 0.0256; in [11], 0.0184 (inactive) and 0.416 (inactive); in [12] it was 0.577 and 0.719.
In the case of `C=C[C@@H](OC)[C@H](O)c1ccc(O)c(F)c1`, the z-score in assay [1] is 0.097 and -0.0575; in assay [2], -8.11 (active) and -7.12 (inactive); in assay [3], 0.0746 (inactive) and 0.161 (inactive); in [5], 0.826 (inactive) and 0.143 (inactive); in assay [6] it was 1.17 (inactive) and -1.07 (inactive); in [7], 0.407 (inactive) and 0.707 (inactive). The z-score was 0.27 (inactive) and 0.965 (inactive) in assay [8]; -0.0761 and 0.295 in [9]; 0.295 and 0.636 in [13]; -0.933 (inactive) and 0.017 (inactive) in [14]; 0.591 (inactive) and -0.353 (inactive) in assay [15]; 0.496 (inactive) and 0.357 (inactive) in [16]. For the same compound, the composite z-score in assay [4] is 0.789 (inactive) and -1.04 (inactive); in [10], -0.195 and 0.0027; in assay [11], -0.25 (inactive) and -2.1 (inactive); in assay [12], 0.116 and 0.444.
As for `CC[C@@H]1C(Sc2ccccc2)C(C(=O)O)[C@H](c2ccc(C)cc2)N1S(=O)(=O)c1ccc(C)cc1` (stereo partly specified), the z-score was -0.706 and -0.917 in assay [1]; -0.28 (inactive) and -1.3 (inactive) in assay [2]; -0.567 (inactive) and 0.0522 (inactive) in assay [3]; 0.133 (inactive) and 0.257 (inactive) in assay [5]; -0.112 (inactive) and -1.09 (inactive) in assay [6]; -0.604 (inactive) and -0.627 (inactive) in [7]. Moreover, the z-score was -0.106 (inactive) and 0.575 (inactive) in [8]; -1.17 and -0.637 in [9]; -0.606 and 0.251 in assay [13]; -5.66 (inactive) and -4.34 (inactive) in assay [14]; -0.114 (inactive) and -0.912 (inactive) in assay [15]; -0.369 (inactive) and -0.714 (inactive) in [16]. For the same compound, the composite z-score in assay [4] was 0.0392 (inactive) and -0.581 (inactive); in assay [10], 0.287 and 0.382; in [11], 1.07 (inactive) and -0.215 (inactive); in assay [12], 0.278 and 0.605.
